# Pf apPOL block: Pf-apPOL DNA polymerase inhibition; Recombinant Pf-apPOL, molecular beacon fluorescence, 1.5 h; AID 1794808; hit rate 0.25% among 210,000; inhibition, % at 10 µM
# mHTT CaM bind: mHTT-calmodulin interaction abrogation | hit rate 3.6% among 190,000 | inhibition, % at 15 µM | AID 1671202 | P42858 | AlphaScreen His-mHTT/GST-CaM binding, luminescence
# Target sequence (P42858 whole entry, looked up, change not shown): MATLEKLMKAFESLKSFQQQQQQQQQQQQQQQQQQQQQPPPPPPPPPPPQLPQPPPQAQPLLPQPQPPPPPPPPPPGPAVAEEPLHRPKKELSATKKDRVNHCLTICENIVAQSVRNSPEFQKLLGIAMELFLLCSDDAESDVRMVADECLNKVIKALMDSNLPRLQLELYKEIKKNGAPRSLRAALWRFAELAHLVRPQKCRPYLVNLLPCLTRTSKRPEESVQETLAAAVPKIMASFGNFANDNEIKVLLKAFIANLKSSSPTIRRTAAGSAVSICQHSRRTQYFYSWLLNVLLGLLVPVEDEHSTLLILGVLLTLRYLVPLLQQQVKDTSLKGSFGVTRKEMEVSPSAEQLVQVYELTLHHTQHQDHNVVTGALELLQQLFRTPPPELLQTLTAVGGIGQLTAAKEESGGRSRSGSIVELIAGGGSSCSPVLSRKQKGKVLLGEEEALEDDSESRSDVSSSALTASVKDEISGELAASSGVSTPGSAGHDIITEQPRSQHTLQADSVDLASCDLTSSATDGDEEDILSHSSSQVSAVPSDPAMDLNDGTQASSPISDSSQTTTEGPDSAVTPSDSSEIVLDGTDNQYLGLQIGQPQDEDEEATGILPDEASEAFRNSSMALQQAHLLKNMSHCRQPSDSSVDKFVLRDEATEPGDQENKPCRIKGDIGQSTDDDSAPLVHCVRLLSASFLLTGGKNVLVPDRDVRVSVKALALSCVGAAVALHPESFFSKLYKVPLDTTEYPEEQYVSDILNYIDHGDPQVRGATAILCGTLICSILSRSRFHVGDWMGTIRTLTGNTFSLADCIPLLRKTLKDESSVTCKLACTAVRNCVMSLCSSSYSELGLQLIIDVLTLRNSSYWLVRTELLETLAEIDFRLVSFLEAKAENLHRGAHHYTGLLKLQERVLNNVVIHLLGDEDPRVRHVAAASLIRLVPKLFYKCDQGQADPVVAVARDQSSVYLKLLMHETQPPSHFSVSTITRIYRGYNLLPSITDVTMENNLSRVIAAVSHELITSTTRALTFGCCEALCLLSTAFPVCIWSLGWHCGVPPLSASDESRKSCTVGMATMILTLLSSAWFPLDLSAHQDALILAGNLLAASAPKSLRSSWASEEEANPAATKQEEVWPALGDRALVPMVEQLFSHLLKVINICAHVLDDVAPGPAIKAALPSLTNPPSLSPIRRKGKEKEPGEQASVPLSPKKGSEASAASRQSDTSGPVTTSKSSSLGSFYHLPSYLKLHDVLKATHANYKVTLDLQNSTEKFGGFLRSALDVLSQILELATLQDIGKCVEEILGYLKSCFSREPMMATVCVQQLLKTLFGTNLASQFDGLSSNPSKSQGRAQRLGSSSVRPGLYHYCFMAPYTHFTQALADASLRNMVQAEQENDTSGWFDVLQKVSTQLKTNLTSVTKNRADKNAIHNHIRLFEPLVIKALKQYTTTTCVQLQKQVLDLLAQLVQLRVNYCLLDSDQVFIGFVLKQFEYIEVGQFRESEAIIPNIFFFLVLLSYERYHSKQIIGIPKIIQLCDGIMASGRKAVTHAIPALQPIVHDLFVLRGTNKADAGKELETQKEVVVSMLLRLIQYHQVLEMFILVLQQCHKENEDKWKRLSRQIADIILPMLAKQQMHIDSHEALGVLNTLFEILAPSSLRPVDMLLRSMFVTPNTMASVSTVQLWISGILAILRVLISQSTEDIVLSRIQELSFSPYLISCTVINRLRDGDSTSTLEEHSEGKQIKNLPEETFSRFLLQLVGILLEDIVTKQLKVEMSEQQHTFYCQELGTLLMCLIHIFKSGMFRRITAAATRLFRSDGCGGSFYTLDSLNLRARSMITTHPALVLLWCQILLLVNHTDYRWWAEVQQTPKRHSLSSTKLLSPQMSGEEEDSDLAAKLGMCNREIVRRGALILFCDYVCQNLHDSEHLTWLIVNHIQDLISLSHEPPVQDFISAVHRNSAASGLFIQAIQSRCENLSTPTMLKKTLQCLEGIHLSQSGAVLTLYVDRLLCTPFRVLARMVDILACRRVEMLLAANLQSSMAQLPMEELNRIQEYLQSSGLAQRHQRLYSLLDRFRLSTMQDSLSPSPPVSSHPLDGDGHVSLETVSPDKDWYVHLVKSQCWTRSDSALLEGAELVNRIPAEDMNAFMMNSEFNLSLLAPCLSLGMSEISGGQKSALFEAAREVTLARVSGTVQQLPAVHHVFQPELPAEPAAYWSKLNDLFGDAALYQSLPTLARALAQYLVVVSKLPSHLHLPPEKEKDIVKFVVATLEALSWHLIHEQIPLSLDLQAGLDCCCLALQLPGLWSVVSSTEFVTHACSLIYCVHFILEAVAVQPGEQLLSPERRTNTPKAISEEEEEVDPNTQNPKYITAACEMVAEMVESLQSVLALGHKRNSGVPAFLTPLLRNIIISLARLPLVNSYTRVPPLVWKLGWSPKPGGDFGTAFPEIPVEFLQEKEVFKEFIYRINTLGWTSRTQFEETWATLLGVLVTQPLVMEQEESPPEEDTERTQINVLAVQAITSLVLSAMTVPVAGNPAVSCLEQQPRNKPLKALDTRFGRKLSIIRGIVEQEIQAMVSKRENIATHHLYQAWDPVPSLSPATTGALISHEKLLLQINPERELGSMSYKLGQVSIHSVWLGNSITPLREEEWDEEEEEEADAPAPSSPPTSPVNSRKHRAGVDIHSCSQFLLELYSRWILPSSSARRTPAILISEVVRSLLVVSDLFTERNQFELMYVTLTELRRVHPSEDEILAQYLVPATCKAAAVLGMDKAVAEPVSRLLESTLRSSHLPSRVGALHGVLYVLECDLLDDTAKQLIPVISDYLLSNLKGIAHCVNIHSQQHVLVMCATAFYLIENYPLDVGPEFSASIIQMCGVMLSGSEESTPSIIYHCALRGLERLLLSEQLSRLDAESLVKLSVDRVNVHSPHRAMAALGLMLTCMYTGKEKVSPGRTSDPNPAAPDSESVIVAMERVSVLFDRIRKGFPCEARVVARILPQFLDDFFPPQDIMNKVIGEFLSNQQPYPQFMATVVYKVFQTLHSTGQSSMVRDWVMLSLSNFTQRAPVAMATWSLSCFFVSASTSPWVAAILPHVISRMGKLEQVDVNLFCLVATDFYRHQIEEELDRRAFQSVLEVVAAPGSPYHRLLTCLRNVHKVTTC
# Hits are given with their value; 0 = inactive; - = no result given; ! = a repeat was not active. The sample as a whole holds a higher share of hits than the screen did. No stated cut-off is given here; in the data, active means inhibition above about 50%; inactive means the rest.
SMILES,Pf apPOL block,mHTT CaM bind
CCOc1ccc(-c2cc3c(=O)n(Cc4nc(-c5ccccc5Cl)no4)ncn3n2)cc1,0,0
COc1cccc(-c2nc(C3CCN(S(=O)(=O)c4cccs4)CC3)no2)c1,0,0
O=C(c1sc2ccccc2c1Cl)N1CCN(CCN2C(=O)C3C4C=CC(C4)C3C2=O)CC1 (stereo unspecified),0,0
Cc1cc(C)cc(S(=O)(=O)NCCC2CCN(C(=O)c3ccccc3)CC2)c1,0,0
O=C(Cn1cnc2ccccc2c1=O)N1CCCC(c2nnc(-c3ccccc3F)s2)C1 (stereo unspecified),0,0
CC1CCN(CN2C(=O)C3(OCC(CO)([N+](=O)[O-])CO3)c3ccccc32)CC1 (stereo unspecified),0,0
COc1ccc(-c2c3c(=O)n(C)c(=O)n(C)c3cn2C)cc1,90,0
COc1cccc(N2CCN(C(=O)c3ccc(F)cc3)C(C)C2=O)c1 (stereo unspecified),0,0
CC1=NN(c2nc(-c3ccc(C#N)cc3)cs2)C(=O)C1,0,0
COc1ccc2c(c1)NC1(CCN(C(=O)COc3cccc(C)c3)CC1)c1cccn1-2,0,85
O=C1c2ccc(Oc3ccc([N+](=O)[O-])cc3)cc2C(=O)N1CC1CCCO1 (stereo unspecified),0,0
COc1ccc(-c2nc3cccnc3n2C2CCN(C(=O)Nc3cccc(OC)c3)C2)cc1 (stereo unspecified),0,0
O=C1c2ccccc2NC(c2cccs2)N1c1ccccc1 (stereo unspecified),0,0
O=C(c1cccs1)N1CCCC(Nc2ncnc3c2CCC3)C1 (stereo unspecified),0,0
Cc1cc(NC(=O)c2ccc(C(=O)Nc3cc(C)on3)nc2)no1,0,0
CC1CCCN(C(=O)c2cc3c(n2C)CCN(Cc2ccc(F)cc2)C3)C1 (stereo unspecified),0,58
CC1CCc2c(sc3nc(SCc4ccc(Cl)cc4)nc(NCc4ccccc4)c23)C1 (stereo unspecified),0,-
CC(=O)NC(c1cccs1)c1ccc2cccnc2c1O (stereo unspecified),0,100
COc1cccc2c1NC(c1ccccc1[N+](=O)[O-])C1CC=CC21 (stereo unspecified),0,73
O=C1CCC[C@H]2C[C@H](NCCc3ccncc3)CC[C@]23CCCN13,0,77
CCOc1cccc2cc(C(N)=O)c(=NCc3ccccc3)oc12,0,0
CCn1c(=O)c(N2CCCC(C(=O)NC3CCCCCCC3)C2)nc2ccccc21 (stereo unspecified),0,64
Cc1ccccc1OCC(=O)Nc1ccc(NC(=O)c2ccco2)c(Cl)c1,0,0
O=C1c2cc(S(=O)(=O)O)ccc2CCC1S(=O)(=O)O (stereo unspecified),0,-
C[C@@H](c1ccccc1)N1C[C@H](COCc2ccccc2)Oc2cc(N3CCC[C@H]3C(N)=O)ccc2S1(=O)=O,0,0
SMILES,Pf apPOL block,mHTT CaM bind
COc1ccc(Br)cc1CNC(=O)CN1N=C(c2ccc(Cl)cc2)CCC1=O,0,52
CN1/C(=C/C=C/c2ccc3ccccc3[n+]2C)C=Cc2ccccc21,0,100
CC1=C(C(=O)Nc2cccc(Cl)c2C)C2(CCCCCC2)OC1=O,0,0
O=C1C2C3C=CC(C4CC34)C2C(=O)N1CCO (stereo unspecified),0,0
O=C(NC(NCc1ccccc1)C(Cl)(Cl)Cl)c1cccc([N+](=O)[O-])c1 (stereo unspecified),0,0
CC(C)=CCC/C(C)=C/CC(C)(C)CNCCN1CCNCC1,0,85.0
O=C(Cc1cccc(F)c1)N1CCc2[nH]cnc2C1c1ccccn1 (stereo unspecified),0,70.4
Cc1ccc(C)c(N2CCN(C(=O)C3CCN(c4ccncc4)CC3)CC2)c1,0,0
O=C(C1CC1)N1CCN(Cc2noc(-c3ccc4ccccc4c3)n2)CC1,0,0
COc1ccc(NC(=O)C2CCc3nc(N4CCN(C(C)=O)CC4)sc3C2)cc1Cl (stereo unspecified),0,0
CCCNC(=O)C1CC(=O)N(CCc2c[nH]c3ccc(Cl)cc23)C1 (stereo unspecified),0,0
COc1cc(C2Nc3c(Cl)cccc3C3C=CCC32)cc(OC)c1OC (stereo unspecified),0,70
O=C(Nc1ccc(F)cc1)c1ccc(N2CCC(NCc3cc(Cl)ccc3O)C2)nc1 (stereo unspecified),0,0
Cc1cc(C)c(S(=O)(=O)NCCC2CCN(C(=O)c3ccc(F)cc3)CC2)cc1C,0,55.5
Cc1ccc(C2C3=C(CCCC3=O)N=C3c4ccccc4C(=O)C32)cc1 (stereo unspecified),0,59
N#CC1=C(N)OC2=C(C(=O)CC(c3ccccc3)C2)C1c1ccsc1 (stereo unspecified),0,0
Cc1ccc(S(=O)(=O)N2CCC(c3nc(CNC(=O)C4CC4)cs3)CC2)c(C)c1,0,0
O=C(NCCc1csc(C2CCN(C(=O)C3CC3)CC2)n1)C1CC1,0,0
CC1(C)NC(=O)N(CC(O)CN(c2cccc([N+](=O)[O-])c2)S(=O)(=O)c2ccccc2)C1=O (stereo unspecified),0,0
CCOc1ccc(N=C(NN)c2ccc3ccccc3n2)cc1,0,55.5
O=C(O)C=CC(=O)Nc1ccc(C2CCCCC2)cc1,0,-
COc1cccc2sc(N3CCc4ccccc4C3)nc12,0,93
Cc1cc(Cc2cc(C(C)(C)C)c(O)c(C(C)(C)C)c2)c(O)c(C(C)(C)C)c1,-,0
C=C(C)C(C)(O)C#CCN1CCOCC1 (stereo unspecified),0,0
O=C1c2ccccc2-c2onc3c(N4CCOCC4)cc(N4CCOCC4)c1c23,0,0
SMILES,Pf apPOL block,mHTT CaM bind
COc1ccc(Cl)cc1-n1c(SCc2cccc(F)c2)nc2[nH]ncc2c1=O,0,0
Cc1cccc(-c2nccc(C3CCCN(C(=O)c4ccc(F)cc4)C3)n2)c1 (stereo unspecified),0,0
CN(C)c1ccc(CN2CCc3nc(Nc4ccc5c(c4)OCO5)ncc3C2)cc1,0,0
CCn1ccc2sc(C)c(C(=O)N3CCN(c4ccc(F)cc4)CC3)c2c1=O,0,55
COc1cc2c(cc1OC)C1c3ccccc3NC(=O)CN1CC2 (stereo unspecified),0,-
O=C(Nc1ncn[nH]1)c1ccccc1O,0,99!
Cc1cccc2c1NC(=O)C2(c1ccc(O)cc1)c1ccc(O)cc1,0,0
CN1[C@H](Cc2ccccc2)COc2cc(N3CCCC3)ccc2S1(=O)=O,0,0
O=C1CSC(c2ccc(Br)cc2)N1c1cccc(Cl)c1 (stereo unspecified),0,0
CCN(CC)c1ccc(NC(=O)c2ncn[nH]2)cc1,0,0
COc1ccc2oc(=Nc3ccc(C#N)cc3)c(C(=O)NC(C)=O)cc2c1,0,0
COc1c(Br)cc(Br)cc1/C=C1/C(=O)N(c2ccccc2)N=C1C,0,69.0
N#C/C(=C\c1ccccc1[N+](=O)[O-])c1nc(-c2ccc3c(c2)OCO3)cs1,0,0
Cc1ccc(Cl)cc1N1CCN(C(=O)C2CCN(c3ccncc3)CC2)CC1,0,100
O=[N+]([O-])c1cccc(C2Nc3ccccc3-c3nc4ccccc4n32)c1 (stereo unspecified),0,0
CC12CC3CC(C)(C1)CC(c1ccc(O)cc1)(C3)C2,0,65
O=S(=O)(CCN1C=CC(C(F)(F)F)=NCC1)c1ccc(Cl)cc1Cl,0,-
Cc1nc2nc(CC(=O)NCc3ccccc3)nn2c(C)c1Cc1cccc(Cl)c1,0,63.0
CCc1nnc(NC(=O)c2cc(Cl)c(OC)c(Cl)c2)s1,0,0
Cc1ccc2[nH]c(O)c(N=O)c2c1Br,0,0
CCCCN(C)S(=O)(=O)c1ccc(C(=O)Nc2nc3c(s2)Cc2ccccc2-3)cc1,0,0
